Assay results taken from the supplement of paper PMC11417369.
The full ranking holds about 25,000 sequences; the median of “ln(normalized median fluorescence intensity)” is about 7.1, and the highest 2% start at about 10. For the sample, the highest values were picked, then their nearest neighbours and some sequences at random.

Tested on: PfSIP2 AP2 domain 1 (GST-tagged)
Experiment: gcPBM binding intensity (ln(normalized median fluorescence intensity)); higher = stronger DNA binding
Outline: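 GST-fused DNA-binding domains of P. falciparum, expressed in E. coli, were applied at about 25 μg on average for 1 h to an Agilent 4 × 180k array of primer-extended double-stranded 36-bp intergenic genomic probes and negative controls. Binding intensity is the highest Masliner-normalised natural-log median intensity across replicate spots of either probe orientation, measured with Alexa488 anti-GST antibody and a 488 nm scan.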

| Sequence | gcPBM binding intensity (ln) |
| --- | --- |
| AAATTATATTATTGAACACACGTTTGGTAATGTTTT [CACACA_site5469] | 6.78 |
| GCACAAATATATATATATATATATATATATATATAT [GTGCAC_negctrl_site661] | 9.36 |
| TAATAAAAAAAGTGCACACACATAATATATATATAT [CACACA_site3340] | 10.4 |
| TAAATATAAAAATGCACACACACAAAAAAAAAAAAA [CACACA_site895] | 7.44 |
| GTTATAATTGAACTAGTGCATAAATATATTTTAATT [GTGCAC_site9851] | 9.01 |
| ATATATAACGTGCACACACACATTTACGTATGAATA [CACACA_site6948] | 10.4 |
| GATTGATTATATGTGTGTACTTATATGTTAAAAAAA [XGTACX_site4784] | 7.29 |
| AAAATGGTTTATAAATGTACATATATTATATATAAC [XGTACX_site7959] | 7.03 |
| TTTTTCTTTTTTTTTTTAATAATATATAACAAATTT [CACACA_negctrl_site1724] | 6.81 |
| AAAATTTATAGTATGGTGCATAAAAATATATATATA | 10.3 |
| ATAGTTTTATATAAATGTACAAATGATTTCAAATAG [XGTACX_site8236] | 7.08 |
| TTGTTATTCCACCGTTGTACAGTTATATACATACAC [XGTACX_site8296] | 7.31 |
| CAAATATATATTTATTGTACATATTGTTTATATGGT [XGTACX_site5246] | 7.14 |
| TATATATATAGAAATGCATGTTAATAAAAGTTATAA [TGCATGCA_site947] | 8.13 |
| AATTCATTTTACCCATGTACACAATTATATTTTATA [XGTACX_site4127] | 7.23 |
| AATATATAGAGAGATATGCACACTGTATGAATGCAC [CACACA_site2677] | 10.3 |
| ATAAATATTGGGTGCACACACATAATATATATATAT [CACACA_site2272] | 12.2 |
| AAACAGAAGACATATACACACATACAAAAAAGTGCA [CACACA_site4699] | 7.62 |
| TTTGAAAAGTATGAGGTGCAAAAAATGTAATGAAAT | 10.2 |
| TAAAAAATTATTAAACGTACGAGACTTTTTATCAGT [XGTACX_site2219] | 7.05 |
| GATTCATCTAAACACCGTACATATTATATATATATA [XGTACX_site6030] | 9.22 |
| ATATATATTATATGCACACTAATAAGACTATTTAAA [CACACA_site3554] | 9.68 |
| AATATCATTATATAAGTGCATTTTTTAAAAGATAAA [GTGCAC_site9479] | 9.12 |

| Sequence | gcPBM binding intensity (ln) |
| --- | --- |
| ATATTAACTATCATAACACACACAGTAGACATATTT [CACACA_site6941] | 6.99 |
| ATTTCTTTTGTTATAGTGCATAATATTTATGTACGT | 8.59 |
| AATAGTCGTGTGCATACACACCTTAACTATAATATA [CACACA_site6636] | 7.41 |
| ATATGTACAAGTTATACACACATGTACAGTTATATA [CACACA_site6706] | 7.11 |
| CATTTTTTTTTATAAATACACACGTACGGGTGCATA [CACACA_site1569] | 10.9 |
| CAGGGCAGGGGGAAGGGTACACATAAAAGAAAATAA [XGTACX_site172] | 8.34 |
| TTTTTTATTTTGTGCACACACATAAAAATATATATA [CACACA_site761] | 9.42 |
| CTATTTAAAATTTGAACACACATTATTTATTTTAAA [CACACA_site3114] | 6.9 |
| TTATCATATCATGGAAGTACAAATAAAATATATAAC [XGTACX_site1608] | 7.24 |
| TGATCAAATAAGTTTGCATGTCAACAATGCATATAT [TGCATGCA_site1025] | 7.19 |
| TAAAAAATAAGATATACACACATATATTTATTTATA [CACACA_site7158] | 6.72 |
| TTTTTTGTTAAACCGGTGCATATAAATATATATATA [GTGCAC_site9989] | 9.54 |
| TTATATAAAGAATGTACACACAGAAATGCACCCACA [CACACA_site2282] | 12.2 |
| ATGTAAGTTGTGCATTCACACACATATATATATATA [CACACA_site9086] | 9.26 |
| TGTTAAAAAATGGATGCACACATTAAATAAAAAGTA [CACACA_site1660] | 8.9 |
| ATTAATTTTATATATGCACACAAAATATGTTCATAT [CACACA_site9350] | 7.13 |
| AAAAAAAAAAAAAAAAAAATATATTATATATATATA [XGTACX_negctrl_site467] | 9.19 |
| AGGAATATAAAGTGCACACATAATTTGGGGGCAAAA [CACACA_site258] | 11.7 |
| TAAACATAAATATGCACACATATACAGATATTCATA [CACACA_site5471] | 7.04 |
| CAAAAGGATATGCACACACACACACGGATATTTATA [CACACA_site7099] | 7.41 |
| TCATAAATATAAAGTGTGCACTTGAATAATATGTAT | 9.52 |
| AATTGAGAAGTGTGTTGTACATAATGGCACATACCT [XGTACX_site1370] | 7.22 |
| TCAAATATTCATAAATGTACATTTATTTTTCTCCTT [XGTACX_site5827] | 6.74 |

| Sequence | gcPBM binding intensity (ln) |
| --- | --- |
| AAATACTTAACATTGGTGCATATTTGTAAAATTATT [GTGCAC_site9515] | 10.7 |
| ATTATAAAAGAATTTTTTTTTATTTCATTAAAATAT [CACACA_negctrl_site1137] | 6.57 |
| TTTTATTTTCGATGATGTACATTAAATTATACAGTA [XGTACX_site6053] | 7.01 |
| ATATCGTGTGCATTAACACACATTTATTTGAATAAA [CACACA_site7162] | 7.65 |
| CATACACATTTCATATGTACATAGATTGAAGGGAAG [XGTACX_site116] | 7.21 |
| CCTATATAATATATTTGTACTTAATAATTAAAGTGT [XGTACX_site5151] | 7.16 |
| GGCATTTTATGAAGTAGTACCATAAATATTAAAGAT [XGTACX_site5287] | 7.32 |
| TTAAAAGTTATGGATACACACATATAAATATAGATT [CACACA_site7175] | 6.77 |
| TATGTAAAAAGAGAAAAAAAAAAGAACGATAATTTC [CACACA_negctrl_site946] | 6.58 |
| TTCATATTCGATAAAGTGCATTAATTTTATTTATCA | 8.36 |
| TTGATTATAATTAGTACACACAAAATACATGCGGGG [CACACA_site2277] | 7.82 |
| TTGCACTCGTAAAAAGCACACATATAAAAACATTTA [CACACA_site7997] | 8.15 |
| GTGTTAATTTTAAATTGTACAAAATTTATATGATTT [XGTACX_site348] | 7.19 |
| AAGAAAAATATATATATAAATAAATAAATATATATA [TGCATGCA_negctrl_site330] | 6.98 |
| ACTATTTTCTTCAAAACATGCACCACATAAACATAA [TGCATGCA_site200] | 10.5 |
| AATGTACACCCACCCACACACAAACAAATATATATA [CACACA_site5521] | 7.62 |
| TATTAATTTATTTGTTGTACGTAAATATGCTTGTTT [XGTACX_site6591] | 7.26 |
| TAAAATTTTATAAAGGAACACACATTTTTTTTTTTT [CACACA_site8740] | 6.87 |
| ATATAGTATTAATTTGCATGTCATGTATTAGGTCGA [TGCATGCA_site540] | 6.73 |
| TATATATATGTGTTTACACACAATAATGAATTAAAA [CACACA_site4659] | 7.28 |
| AATTTTGGAACGTGCACACATATGTAATATATATAT [CACACA_site3067] | 10.1 |
| AAAAAATTAACGAGTGCACACATATTTAGATAAAAT [CACACA_site8958] | 10.6 |
| ATTCCTTGGTTGTATAGTACTTTGGTTAAACATAAA [XGTACX_site6967] | 7.4 |

| Sequence | gcPBM binding intensity (ln) |
| --- | --- |
| TATAACTTTTATAGGTGTACCCAATATTATATATAG [XGTACX_site7673] | 6.97 |
| CTCAAATGTTATTGTAGTACCTAAAAAATATATTCT [XGTACX_site1970] | 6.97 |
| ATCTATATCTATAATACACACATCATAAAATATGTA [CACACA_site7230] | 7.19 |
| AAATAGTTGTTATGGGTGCAAACCACATATATATAA [GTGCAC_site9428] | 11 |
| ACAAATTGTTAAAGGTGTACAATACATATATAAGAA [XGTACX_site4906] | 7.38 |
| AACTGTACAATTTTTGTGCACAATAATTATTAATAT [GTGCAC_site9462] | 8.74 |
| TAAATATATATATGTGTGCACTTCTTCATTTTAATA [GTGCAC_site9537] | 9.97 |
| AGAATATCAAAATAAAGTACATTTATTATATATATG [XGTACX_site7100] | 7.15 |
| TCCCTGATGTTATTTAATATACCATAAAAAAAAAAA [CACACA_negctrl_site1472] | 7.22 |
| TTTTTTTTTAAGTTTGCACACATGGAAGACAAAAAT [CACACA_site2505] | 7.96 |
| CCATGTAGTGAATAGGTGCATATCAAAAAAAAAAAA | 11 |
| GTTTAACTGTTTTATACACACAATGTATACAATAAA [CACACA_site2959] | 7.02 |
| TTGCAATAATGTTGCACACTAAATAGTCATATATAA [CACACA_site263] | 7.31 |
| GTTAGGATAGATTAGACATGCACATAAATGCACTTC [TGCATGCA_site561] | 11 |
| TTTTAACAAAAAAAAAGAAAAGAAAAGAAAATAATA [XGTACX_negctrl_site530] | 6.54 |
| TTGAAAAATCAGCACACACACAAATACATACATATT [CACACA_site7505] | 7.03 |
| GTAGACATTATAATGGTGCAAAAAAATTAACAAAAA [GTGCAC_site9891] | 10.5 |
| AAAAAAAAAATTTAGGTGCATACAAATAAATTATAT [GTGCAC_site9521] | 9.85 |
| ACCTATGTATATTATACACACTCCAAACTATTATTT [CACACA_site1817] | 7.19 |
| TTATCTCTACAAAGTGCACACACGTAAAAACATATA [CACACA_site3957] | 10.4 |
| CATATATATTTGTTCACACACACACTAGAAAAAAAA [CACACA_site5380] | 7.29 |
| TACTGTATTATAATTATGATTGACGAAATTAAAAAT [GTGCAC_negctrl_site358] | 6.91 |
| CATATAATTTTATGGGTGCATTTTTTTGTAAGACCA | 11.1 |
